Screens from PubChem BioAssay.
Shown are actives, neighbours in structure and some others; about 6% of the full set was active somewhere.
Sfp inh = blocks B. subtilis Sfp PPTase activity | Q9F4F7 | 310,000 compounds, 3.5% hits | Biochemical Sfp PPTase activity, qHTS | Potency, µM, hits mostly inhibitors;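 note: the enzyme is Sfp with the accession as filed and its product quenches rhodamine fluorescence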
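Compounds were incubated with enzyme (final 15 nM) for 15 min at room temperature before substrate addition started the reaction. Fluorescence at 525 nm excitation, 598 nm emission was recorded immediately and after 30 minutes.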
PLK1 PBD inh = inhibitors of human PLK1 polo-box domain binding | 360,000 compounds, 2.8% hits | P53350 | Plk1 PBD binding of FITC phosphopeptide, fluorescence polarization | Potency, µM, hits mostly inhibitors; note: series mostly up to about 57 µM; nearly all actives have a fitted effect of over 65% in size
Target sequence (P53350 whole entry, looked up, the tested form may be a part): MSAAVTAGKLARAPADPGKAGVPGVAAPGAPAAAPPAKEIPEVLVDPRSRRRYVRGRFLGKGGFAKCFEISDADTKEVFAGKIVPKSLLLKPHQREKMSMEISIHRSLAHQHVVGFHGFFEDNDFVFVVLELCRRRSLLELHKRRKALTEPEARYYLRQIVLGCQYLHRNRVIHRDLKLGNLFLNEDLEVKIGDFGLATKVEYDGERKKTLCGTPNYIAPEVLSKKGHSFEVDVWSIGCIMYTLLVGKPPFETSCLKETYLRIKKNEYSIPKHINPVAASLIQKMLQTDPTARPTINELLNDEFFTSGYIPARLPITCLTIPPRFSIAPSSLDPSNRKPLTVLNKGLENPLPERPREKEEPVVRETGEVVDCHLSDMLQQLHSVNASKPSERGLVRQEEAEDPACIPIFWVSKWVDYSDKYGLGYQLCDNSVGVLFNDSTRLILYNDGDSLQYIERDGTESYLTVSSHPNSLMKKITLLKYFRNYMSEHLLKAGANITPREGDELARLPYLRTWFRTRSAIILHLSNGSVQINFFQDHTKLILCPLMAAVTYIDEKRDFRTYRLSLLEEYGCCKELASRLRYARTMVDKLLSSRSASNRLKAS
VDR inhibitor = blocks the human vitamin D receptor; P11473; VDR-SRC2-3 peptide fluorescence polarization, 2 h; Potency, µM, actives largely listed as inhibitors; 400,000 compounds, 0.93% hits; AID 504847
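Fluorescence polarization assay measuring small-molecule disruption of VDR binding to the coregulator peptide SRC2-3. Compounds were pin-transferred (23 nl) into the reagent mix and incubated 2 h at room temperature before reading.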
Tau fluor counter = counter-screen for tau fibril formation inhibitors; 280,000 compounds, 0.93% hits; tau K18 P301L Alexa594 fluorescence, heparin fibrillization; AID 1463; Potency, µM (top dose mostly 57.7 µM); note: nearly all actives have a fitted effect of over 55% in size
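Human K18 P301L tau (15 uM unlabeled plus 0.24 uM Alexa 594-labeled, final) in 100 mM sodium acetate pH 7 was mixed with compound and 20 uM heparin and incubated 6 hr at 37 C.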
Tau ThT inhib = tau fibrillization inhibition (ThT binding); Potency, µM (doses to about 57.4 µM), actives largely listed as inhibitors; P10636; recombinant tau K18 P301L, heparin-induced fibrillization, ThT fluorescence; 270,000 compounds, 2.1% hits; note: nearly all actives have a fitted effect of over 55% in size
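Heparin-induced (20 uM) aggregation of recombinant human K18 P301L tau, 15 uM unlabeled with 0.24 uM labeled, pH 7 acetate buffer, 6 hr at 37 C with compound. Fibrils quantified by 30 uM ThT fluorescence after 1 hr ambient incubation.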
Tau FP inhib = tau fibrillization inhibition (FP); Potency, µM (series often up to 57.7 µM), most hits filed as inhibitors; 280,000 compounds, 0.39% hits; K18 P301L tau heparin fibrillization, Alexa594 FP, 6 h; AID 1468; note: nearly all actives have a fitted effect of over 55% in size
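Heparin (20 uM) drove fibril formation of recombinant tau K18 P301L, 15 uM unlabeled with 0.24 uM Alexa 594 label, for 6 hr at 37 C in 100 mM sodium acetate pH 7. Fluorescence polarization (555/632 nm) read 1 hr after 30 uM ThT.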
Sfp inh conf = confirmation of Bacillus subtilis Sfp PPTase inhibitors; shares compounds with Sfp inh; Sfp PPTase enzymatic assay, qHTS titration; Potency, µM (top dose mostly 114 µM), most hits filed as inhibitors; 380 compounds, 79% hits
Sfp PPTase gel = Blocks Sfp PPTase activity, gel read-out; Potency, µM, actives largely listed as inhibitors; 210 compounds, 20% hits; purified Sfp, gel-based phosphopantetheinylation read-out; shares compounds with Sfp inh;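 active = potency below 100 µM; inconclusive = dose-dependent response but potency above 100 µM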;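 note: potency is an IC50 for inhibitors of Sfp transfer activity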
USP1-UAF1 confirm = blocks human USP1/UAF1 cleavage of Ub-Rhodamine | AID 540327 | shares compounds with VDR inhibitor | Ub-Rhodamine cleavage, fluorescence kinetic read | Potency, µM (highest dose often 114 µM), hits mostly inhibitors | 50 compounds, 50% hits
TbPYK confirm = confirmation of Trypanosoma brucei pyruvate kinase inhibitors | shares compounds with PLK1 PBD inh | recombinant TbPYK, Kinase-Glo ATP luminescence | 890 compounds, 67% hits | Potency, µM (doses to about 76.9 µM), actives largely listed as inhibitors; note: nearly all actives have a fitted effect of over 70% in size
TbPYK ADP-Glo = orthogonal confirmation of Trypanosoma brucei pyruvate kinase inhibitors; shares compounds with PLK1 PBD inh; recombinant TbPYK, ADP-Glo luminescence, 60 min; Potency, µM (titrated, usually from 76.9 µM), hits mostly inhibitors; 890 compounds, 62% hits; AID 720584; note: nearly all actives have a fitted effect of over 75% in size
A number is an active result; i = inactive; ? = inconclusive; nt = not tested or not shown; ! = a repeat was not active. Unless noted, calls come from the whole dose curve; as a rule, active = well fitted curve in the direction sought with a large enough effect; inconclusive = small, poorly fitted or top-dose-only effect, or another doubt; inactive = no such curve, though single readings can be large; an effect the other way counts as inactive or inconclusive.

SMILES	Sfp inh	PLK1 PBD inh	VDR inhibitor	Tau fluor counter	Tau ThT inhib	Tau FP inhib	Sfp inh conf	others
COC1CC(=C(c2cccs2)c2cccs2)C[N+](C)(C)C1 (stereo not drawn)	i	nt	i	nt	nt	nt	nt
Nc1ccnn1C1CCNCC1	18µM	i	i	i	?	i	?	Sfp PPTase gel=i
CCCCCn1c(Sc2ccccc2)nc2c1c(=O)[nH]c(=O)n2C	i	30µM	?	i	i	i	nt
NC(=O)c1ncn(C2OC(CO)C(O)C2O)n1 (stereo not drawn)	56µM	nt	i	i	i	i	83µM	Sfp PPTase gel=56µM
CCOC(=O)[C@]12Cc3ccc(C)cc3[C@H]1N(C1CCCCC1)C(=O)c1cc(OC)ccc12	nt	4.23µM	nt	nt	nt	nt	nt
O=C(Oc1ccc2ccc(OC(=O)N3CCCCCC3)cc2c1)N1CCCCCC1	i	i	i	i	?	i	nt
Cn1c(O)c(C=Nc2ccccc2)c(=O)n(C)c1=O	i	i	i	nt	nt	nt	nt
O=C(Nc1ccc(Cl)c(C(F)(F)F)c1)C1CCCN(S(=O)(=O)c2cccc3cccnc23)C1 (stereo not drawn)	nt	nt	i	?	i	i	nt
COCCCn1c(N)c(C(=O)OCCOC)c2nc3ccccc3nc21	i	i	i	i	i	i	nt
Cc1ccccc1-n1c(C)cc(/C=C2/C(=O)NC(=O)N(Cc3ccco3)C2=O)c1C	i	i	i	i	?	i	nt
Nc1nc(/C(=C/CC(=O)O)C(=O)NC2C(=O)N3C(C(=O)O)=CCSC23)cs1 (stereo not drawn)	56µM	nt	50µM	i	i	?	42µM	Sfp PPTase gel=?
C=C1C(=O)O[C@@H]2C[C@@H](C)[C@@H]3C4OC4C(=O)[C@@]3(C)[C@@H](O)[C@H]12 (stereo partly drawn)	i	i	i	i	12.6µM	7.94µM	nt
C[C@]12CC[C@@H]3c4cc(O)c(O)cc4CC[C@H]3[C@@H]1CC[C@@H]2O	4µM	21µM	i	?	?	i	21µM	Sfp PPTase gel=6.2µM;TbPYK confirm=2.2µM;TbPYK ADP-Glo=3.5µM
O=C1NC(=O)N(Cc2ccccc2Cl)C(=O)/C1=C/c1cccs1	31.6µM	1.19µM	?	i	?	i	nt
C=CC[N+]1(C)CC[C@]23c4c5ccc(O)c4O[C@H]2C(=O)CC[C@@]3(O)[C@H]1C5 (stereo partly drawn)	nt	i	i	nt	nt	nt	nt
O=C(O)Cn1cc(/C=C2\C(=O)NC(=O)N(c3ccc(Cl)cc3)C2=O)c2ccccc21	?	15µM	?	nt	nt	nt	nt
COc1ccc(CCNc2nc3c(c(=O)n(C)c(=O)n3C)n2Cc2ccc(F)cc2)cc1OC	nt	nt	i	?	i	i	nt
CC(=O)O[C@H]1[C@H]2[C@@H](OC(=O)Cc3ccccc3)[C@@H](C)C[C@]2(OC(C)=O)C(=O)/C(C)=C/[C@@H]2[C@H](CC[C@@]13CO3)C2(C)C	i	nt	i	i	?	i	nt
CC(Oc1ccc(Cl)cc1Cl)C(=O)Nc1ccc(S(=O)(=O)Nc2cnc3ccccc3n2)cc1 (stereo not drawn)	i	13µM	i	i	?	i	nt
C[C@]12CC[C@@H]3c4ccc(O)c(O)c4CC[C@H]3[C@@H]1CC[C@@H]2O	3.2µM	?	i	?	14µM	?	6.6µM	Sfp PPTase gel=2.1µM;TbPYK confirm=10µM;TbPYK ADP-Glo=10µM
O=C(COc1cc(Cl)ccc1Cl)Nc1ccc(Cl)cc1C(=O)c1ccccc1	nt	nt	i	i	i	i	nt
CCOC(=O)c1c(/N=C/c2c(O)n(-c3ccccc3F)c(=S)[nH]c2=O)sc2c1CCCC2	13µM	24µM	?	i	22µM	?	19µM
CCOC(=O)C1=Nc2ccccc2/C1=C\c1c(O)n(C)c(=O)n(C)c1=O	i	13.4µM	?	i	?	i	nt
CCOC(=O)[C@]1(C#N)[C@@H]2C=CC(C(C)=O)=CN2[C@@H](C(N)=O)[C@@H]1c1ccsc1	40µM	?	i	i	32µM	?	?	Sfp PPTase gel=?
CN(C)C(CSC(N)=O)CSC(N)=O	i	nt	?	nt	nt	nt	nt
SMILES	Sfp inh	PLK1 PBD inh	VDR inhibitor	Tau fluor counter	Tau ThT inhib	Tau FP inhib	Sfp inh conf	others
C=C(C)[C@H]1CN[C@H](C(=O)O)[C@H]1CC(=O)O	40µM!	i	i	i	i	i	i	Sfp PPTase gel=i
CCOC(=O)c1ccccc1NC(=O)c1c(O)[nH]c(=S)[nH]c1=O	nt	i	i	nt	nt	nt	nt
CNC(=S)N(C)CCc1cc2c(c(OC)c1C=C1C(=O)NC(=O)NC1=O)OCO2	?	?	i	i	?	i	nt
CNc1ccc(C(=O)CC(O)CCC(C)C2OC(=O)CC(O)CC(=O)CC(O)CC(O)CC(O)CC(O)CC3(O)CC(O)C(C(=O)OC)C(CC(O[C@@H]4OC(C)C(O)C(N)C4O)/C=C/C=C/C=C/C=C/C=C/C=C/C=C/C2C)O3)cc1 (stereo partly drawn)	i	nt	i	i	?	i	nt
Cc1nc(-c2ccc(-c3ccc(C(=O)N4CCc5cc6c(cc54)C4(CCN(C)CC4)CO6)cc3)c(C)c2)no1	63µM	nt	nt	i	?	i	nt
O=c1c2ccccc2nc(/C=C\c2ccc(F)cc2)n1-c1ccccc1F	nt	nt	i	i	i	i	nt
NC(N)=NCCC[C@@H](N)C(=O)O	?	nt	i	i	i	i	nt
CC(C)(C#N)O[C@H]1OC(CO)C(O)C(O)C1O (stereo partly drawn)	i	nt	i	i	?	i	nt
CC(C)(C)c1o[nH]c(=O)c1C[C@H](N)C(=O)O	i	nt	i	i	i	i	nt
O=c1[nH]c2ccccc2n1C1CCN(CCCC(c2ccc(F)cc2)c2ccc(F)cc2)CC1	45µM!	i	?	?	?	i	42µM	Sfp PPTase gel=?;USP1-UAF1 confirm=?
